According to PubChem BioAssay (NCATS):
Inconclusive results are not listed. Active and inactive are the calls of the source. The call rests on the fitted dose curve; in most records, active means well fitted curve in the direction sought with a large enough effect; inconclusive means small, poorly fitted or top-dose-only effect, or another doubt; inactive means no such curve, though single readings can be large; an effect the other way counts as inactive or inconclusive.

Tests used:
[1] = tested on: KB-3-1; experiment: Cytotoxic Profiling of Annotated Libraries Using Quantitative High-Throughput Screening (AID 1296008); details: Five cell lines viability, CellTiter-Glo ATP luminescence, 48-72 h; max response: hits give low values; further: nearly all actives have a fitted effect of over 60% in size; on max response: on the % scale 0 is the no-effect control and ±100 the full control effect
In short: (§1)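 Cells exposed to compounds for 48 or 72 hr at 37 degrees Celsius. Viability read as ATP-coupled luminescence with CellTiter-Glo after 10 min at room temperature.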

[2] = tested on: NIH3T3; experiment: as above; details: Five cell lines viability, CellTiter-Glo ATP luminescence, 48-72 h; max response: hits give low values
In short: as §1

[3] = tested on: HEK293T; experiment: qHTS assay to identify novel small-molecules to repurpose for Merkel cell carcinoma treatment (AID 1296009); details: MCC and control cell lines, CellTiter-Glo viability, 72 h; series mostly up to 44.8 µM; further: nearly all actives have a fitted effect of over 60% in size
In short: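 Cells were incubated with compound for 72 hr at 37 degree celsius before CellTiter-Glo addition. Luminescence was normalized with no-cell wells as full cytotoxicity and DMSO as baseline.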

[4] = tested on: C33A; experiment: Primary qHTS to identify gynecologic anti-cancer compounds using libraries of approved drugs and bioactive compounds (AID 1345084); details: Gynecologic cancer cell panel viability, ATPlite luminescence, 48 h; series mostly up to 57.5 µM; further: on the % scale 0 is the no-effect control and ±100 the full control effect; nearly all actives have a fitted effect of over 55% in size
In short: (§2)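 Five-point cytotoxicity, 48 h drug exposure at 37 C, 5% CO2, on cells seeded 16 h beforehand. ATP content read by ATPlite luminescence.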

[5] = tested on: CAOV3; experiment: as above; details: Gynecologic cancer cell panel viability, ATPlite luminescence, 48 h; series mostly up to 57.5 µM
In short: as §2

[6] = tested on: CASKI; experiment: as above; details: Gynecologic cancer cell panel viability, ATPlite luminescence, 48 h; series mostly up to 57.5 µM
In short: as §2

[7] = tested on: Es-2; experiment: as above; details: Gynecologic cancer cell panel viability, ATPlite luminescence, 48 h; series mostly up to 57.5 µM
In short: as §2

[8] = tested on: HeLa; experiment: as above; details: Gynecologic cancer cell panel viability, ATPlite luminescence, 48 h; series mostly up to 57.5 µM
In short: as §2

[9] = tested on: Hek293T; experiment: as above; details: Gynecologic cancer cell panel viability, ATPlite luminescence, 48 h, control line for the selectivity index; series mostly up to 57.5 µM
In short: as §2

[10] = tested on: JEG-3; experiment: as above; details: Gynecologic cancer cell panel viability, ATPlite luminescence, 48 h; series mostly up to 57.5 µM
In short: as §2

[11] = tested on: OV90; experiment: as above; details: Gynecologic cancer cell panel viability, ATPlite luminescence, 48 h; series mostly up to 57.5 µM
In short: as §2

[12] = tested on: PA-1; experiment: as above; details: Gynecologic cancer cell panel viability, ATPlite luminescence, 48 h; series mostly up to 57.5 µM
In short: as §2

C=C1CCC2C(OC(=O)C2(O)COC(C)=O)C2C(=C)C(O)CC12 (centres undefined)
inactive: max response [1] 8.26% | max response [2] -5.53% | Potency [3] | Potency [4] | Potency [5] | Potency [6] | Potency [7] | Potency [8] | Potency [9] | Potency [10] | Potency [11] | Potency [12]

CNC(=O)[C@H]1O[C@@H](n2cnc3c(NCc4ccc(N)c(I)c4)ncnc32)[C@H](O)[C@@H]1O
inactive: outcome [1] | max response [2] -0.967% | outcome [3] inactive [at 9.27 µM] | activity change, negative = cytotoxicity [4] 17.6% [at 11.6 µM] | activity change, negative = cytotoxicity [5] -1.57% [at 11.6 µM] | activity change, negative = cytotoxicity [6] 16.3% [at 11.6 µM] | activity change, negative = cytotoxicity [7] 0.484% [at 11.6 µM] | activity change, negative = cytotoxicity [8] 5.87% [at 11.6 µM] | activity change, negative = cytotoxicity [9] 0.59% [at 11.6 µM] | activity change, negative = cytotoxicity [10] 20.5% [at 11.6 µM] | activity change, negative = cytotoxicity [11] -0.89% [at 11.6 µM] | activity change, negative = cytotoxicity [12] 0.696% [at 11.6 µM]

CC(C)CC(=O)OC[C@H]1O[C@@](COC(=O)CC(C)C)(O[C@H]2O[C@H](CO)[C@@H](O)[C@H](O)[C@H]2OC(=O)CC(C)C)[C@@H](OC(=O)CC(C)C)[C@@H]1O
inactive: max response [1] 6.03% | max response [2] 0.671% | Potency [3] | Potency [4] | Potency [5] | Potency [6] | Potency [7] | Potency [8] | Potency [9] | Potency [10] | Potency [11] | Potency [12]

CC1(C)CC2C3=CCC4C5(C)CCC(OC6OC(CO)C(O)C(OC7OC(CO)C(O)C(OC8OC(CO)C(O)C(OC9OC(COC%10OC(CO)C(O)C(O)C%10O)C(O)C(O)C9O)C8O)C7O)C6O)C(C)(C)C5CCC4(C)C3(C)CCC2(C(=O)O)CC1O (centres undefined)
inactive: max response [1] -7.8% | max response [2] 2.99% | outcome [3] inactive [at 9.27 µM] | activity change, negative = cytotoxicity [4] 6.53% [at 6.55 µM] | activity change, negative = cytotoxicity [5] 3.47% [at 6.55 µM] | activity change, negative = cytotoxicity [6] -0.0614% [at 6.55 µM] | activity change, negative = cytotoxicity [7] 1.92% [at 6.55 µM] | activity change, negative = cytotoxicity [8] -11.1% [at 6.55 µM] | activity change, negative = cytotoxicity [9] -9.53% [at 6.55 µM] | activity change, negative = cytotoxicity [10] 6.92% [at 6.55 µM] | activity change, negative = cytotoxicity [11] 0.668% [at 6.55 µM] | activity change, negative = cytotoxicity [12] 1.44% [at 6.55 µM]

C=C(C)[C@@H]1CC[C@](C)(O)[C@@H](OC(=O)c2ccccc2)C1
inactive: max response [1] 2.9% | outcome [2] | Potency [3] | Potency [4] | Potency [5] | Potency [6] | Potency [7] | Potency [8] | Potency [9] | Potency [10] | Potency [11] | Potency [12]

CC1(CO)CC[C@]2(C(=O)O[C@@H]3O[C@H](CO)[C@@H](O)[C@H](O)[C@H]3O)CC[C@]3(C)C(=CCC4[C@@]5(C)C[C@H](O)[C@H](O[C@@H]6OC[C@@H](O)[C@H](O)[C@H]6O)[C@@](C)(CO)C5CC[C@]43C)C2C1 (some centres undefined)
inactive: outcome [1] | max response [2] 2.22% | outcome [3] inactive [at 9.27 µM] | activity change, negative = cytotoxicity [4] 5.37% [at 11.6 µM] | activity change, negative = cytotoxicity [5] -5.98% [at 11.6 µM] | activity change, negative = cytotoxicity [6] 3.16% [at 11.6 µM] | activity change, negative = cytotoxicity [7] -0.538% [at 11.6 µM] | activity change, negative = cytotoxicity [8] 1.08% [at 11.6 µM] | activity change, negative = cytotoxicity [9] 6.32% [at 11.6 µM] | activity change, negative = cytotoxicity [10] 16.2% [at 11.6 µM] | activity change, negative = cytotoxicity [11] 9.02% [at 11.6 µM] | activity change, negative = cytotoxicity [12] -3.32% [at 11.6 µM]

CC(=O)OC[C@@]12[C@@H](OC(C)=O)C[C@@H](C)[C@](C)([C@@H]3C[C@H]4C=CO[C@H]4O3)[C@H]1CCC[C@]21CO1
inactive: outcome [1] | max response [2] -2.5% | Potency [3] | Potency [4] | Potency [5] | Potency [6] | Potency [7] | Potency [8] | Potency [9] | Potency [10] | Potency [11] | Potency [12]

CC1NC(=O)C(Cc2c[nH]c3ccccc23)NC1=O (centres undefined)
inactive: max response [1] 6.79% | max response [2] 2.54% | Potency [3] | Potency [4] | Potency [5] | Potency [6] | Potency [7] | Potency [8] | Potency [9] | Potency [10] | Potency [11] | Potency [12]

CC1(C)CC[C@]2(C(=O)O)CC[C@]3(C)C(=CCC4[C@@]5(C)C[C@@H](O)[C@H](O)C(C)(C)C5CC[C@]43C)[C@@H]2[C@@H]1O (some centres undefined)
inactive: max response [1] 0.492% | max response [2] -12.3% | Potency [3] | Potency [4] | Potency [5] | Potency [6] | Potency [7] | Potency [8] | Potency [9] | Potency [10] | Potency [11] | Potency [12]

C=C/C=C/[C@@H]1OC[C@H](/C=C/C=C/C)[C@H]1O
inactive: outcome [1] | max response [2] -1.27% | Potency [3] | Potency [4] | Potency [5] | Potency [6] | Potency [7] | Potency [8] | Potency [9] | Potency [10] | Potency [11] | Potency [12]

CC(/C=C/C1(O)C(C)(C)CC(O)CC1(C)O)OC1OC(CO)C(O)C(O)C1O (centres undefined)
inactive: outcome [1] | outcome [2] | Potency [3] | Potency [4] | Potency [5] | Potency [6] | Potency [7] | Potency [8] | Potency [9] | Potency [10] | Potency [11] | Potency [12]

CC1(C)NC2N(C1=O)c1ccccc1C2(O)CC(C(=O)O)n1cnc2ccccc2c1=O (centres undefined)
inactive: outcome [1] | max response [2] -5.13% | Potency [3] | Potency [4] | Potency [5] | Potency [6] | Potency [7] | Potency [8] | Potency [9] | Potency [10] | Potency [11] | Potency [12]
